PubChem BioAssay (Tox21)
Inconclusive results are not listed. The source made the active and inactive calls. Unless noted, the call rests on the fitted dose curve; in most records, active means well fitted curve in the direction sought with a large enough effect in the repeat runs; inconclusive means weak or mixed curves; inactive means no such curve, though single readings can be large; an effect the other way counts as inactive or inconclusive.

Experiments:
[1] = target: Luciferin 4-monooxygenase (Photinus pyralis) (UniProt P08659); assay: qHTS assay to identify small molecule inhibitors of firefly luciferase (AID 1224835); further: nearly all actives have a fitted effect of over 25% in size; further: potency means the concentration at half of the fitted maximal effect
Luciferin 4-monooxygenase (Photinus pyralis), sequence (P08659 whole entry, looked up): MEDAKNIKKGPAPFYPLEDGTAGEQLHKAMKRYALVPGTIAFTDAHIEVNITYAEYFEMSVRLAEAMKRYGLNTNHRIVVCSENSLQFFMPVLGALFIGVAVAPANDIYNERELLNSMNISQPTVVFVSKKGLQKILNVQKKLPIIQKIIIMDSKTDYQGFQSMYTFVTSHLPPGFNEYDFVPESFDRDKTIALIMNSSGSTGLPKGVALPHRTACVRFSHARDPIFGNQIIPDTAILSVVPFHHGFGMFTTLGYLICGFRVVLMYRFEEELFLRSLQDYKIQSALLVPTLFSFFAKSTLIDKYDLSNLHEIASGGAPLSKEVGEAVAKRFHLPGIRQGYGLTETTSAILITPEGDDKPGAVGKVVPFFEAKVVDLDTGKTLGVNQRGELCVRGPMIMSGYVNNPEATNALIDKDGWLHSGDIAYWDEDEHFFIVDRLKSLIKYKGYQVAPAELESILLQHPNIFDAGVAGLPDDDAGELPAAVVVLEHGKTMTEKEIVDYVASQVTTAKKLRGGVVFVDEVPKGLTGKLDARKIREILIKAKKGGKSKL
Outline: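 Biochemical qHTS: compounds run as interplate titrations against purified firefly enzyme, with D-luciferin and ATP each at its KM concentration. Light output recorded by CCD imaging.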

[2] = qHTS assay to identify small molecule agonists of the constitutive androstane receptor (CAR) signaling pathway - cell viability counter screen (AID 1224836); further: nearly all actives have a fitted effect of over 45% in size; further: potency means the concentration at half of the fitted maximal effect
Outline: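 HepG2-CYP2B6-hCAR, 2500 cells/well, 4 h pre-incubation; cpd 15 conc + PK11195 0.75 uM final; 23 h, 37 C/5% CO2; CellTiter-Fluor, fluorescence.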

[3] = qHTS assay to identify small molecule antagonists of the constitutive androstane receptor (CAR) signaling pathway - cell viability counter screen (AID 1224837); further: nearly all actives have a fitted effect of over 45% in size; further: potency means the concentration at half of the fitted maximal effect
Outline: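 Counter screen run in HepG2-CYP2B6-hCAR cells: 4 hr settle, compound titration (15 concentrations) with 50 nM CITCO, 23 hr at 37 C/5% CO2, CellTiter-Fluor fluorescence.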

[4] = target: Nuclear receptor subfamily 1 group I member 3 (Homo sapiens) (UniProt Q14994); assay: qHTS assay to identify small molecule antagonists of the constitutive androstane receptor (CAR) signaling pathway (AID 1224838);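 further: HepG2 cells stably expressing hCAR with CYP2B6 luciferase reporter stimulated by CITCO; nearly all actives have a fitted effect of over 40% in size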; further: potency means the concentration at half of the fitted maximal effect
Nuclear receptor subfamily 1 group I member 3 (Homo sapiens), sequence (Q14994 whole entry, looked up): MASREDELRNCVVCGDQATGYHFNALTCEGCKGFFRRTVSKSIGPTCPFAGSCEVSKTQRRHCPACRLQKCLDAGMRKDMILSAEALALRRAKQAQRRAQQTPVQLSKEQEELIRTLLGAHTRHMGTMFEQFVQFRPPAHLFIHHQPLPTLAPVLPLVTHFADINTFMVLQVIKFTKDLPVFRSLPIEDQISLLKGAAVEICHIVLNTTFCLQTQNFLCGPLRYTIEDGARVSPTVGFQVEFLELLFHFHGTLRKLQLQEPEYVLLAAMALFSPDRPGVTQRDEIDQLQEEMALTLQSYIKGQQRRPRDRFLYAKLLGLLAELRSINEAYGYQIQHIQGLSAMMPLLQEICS
Outline: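 Cell line: HepG2 double-stable for hCAR and CYP2B6-2.2kb reporter. Agonist: CITCO, 50 nM final. Compounds: 15 concentrations, 24 h, 37 C. Detection: ONE-Glo luminescence.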

[5] = target: Nuclear receptor subfamily 1 group I member 3 (Homo sapiens) (UniProt Q14994); assay: qHTS assay to identify small molecule agonists of the constitutive androstane receptor (CAR) signaling pathway (AID 1224839); further: nearly all actives have a fitted effect of over 15% in size; further: potency means the concentration at half of the fitted maximal effect;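 on activation: HepG2 cells stably carrying human CAR and a CYP2B6 luciferase reporter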
Outline: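 HepG2-CYP2B6-hCAR cells, 2500/well, 4 h pre-incubation; compounds 15 conc.; PK11195 0.75 uM final; 24 h, 37 C/5% CO2; ONE-Glo luciferase read.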

[6] = qHTS assay to identify small molecule antagonists of the estrogen related receptor signaling pathway with the pleiotropic PPARgamma coactivator (PGC) from Tox21 10K library - cell viability counter screen (AID 1224840; active means well fitted cell-killing curve with a large enough effect in the repeat runs, not every such curve was filed as active; further: nearly all actives have a fitted effect of over 40% in size; further: potency means the concentration at half of the fitted maximal effect)
Outline: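 Following seeding of 2,000 PGC/ERR cells/well and 6 hours' incubation, test compounds were delivered in DMSO. The plates then sat 17.5 hours at 37 C before a fluorogenic live-cell protease reagent (CellTiter-Fluor) was read after 30 min.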

[7] = qHTS assay to identify small molecule antagonists of the estrogen related receptor signaling pathway with the pleiotropic PPARgamma coactivator (PGC) from Tox21 10K library (AID 1224841; call rule not given here; further: actives are mostly falling curves and most rising ones were filed inactive; nearly all actives have a fitted effect of over 50% in size; further: potency means the concentration at half of the fitted maximal effect)
Outline: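 qHTS antagonist format: PGC/ERR cells, 2k/well, compound in DMSO by pin transfer after 6 h attachment, 18 h treatment at 37 C, One-Glo luminescence read at 30 min.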

[8] = qHTS assay to identify small molecule agonists of the estrogen related receptor signaling pathway with the pleiotropic PPARgamma coactivator (PGC) from Tox21 10K library (AID 1224842); further: nearly all actives have a fitted effect of over 15% in size; further: potency means the concentration at half of the fitted maximal effect
Outline: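 PGC/ERR reporter cell line, 2,000 cells per well, incubated 6 h at 37 C before 23 nL compound in DMSO was added. After 18 h at 37 C, One-Glo luminescence read following 30 min at room temperature.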

[9] = target: Thyrotropin receptor (Homo sapiens) (UniProt P16473); assay: qHTS assay to identify small molecule agonists of the thyroid stimulating hormone receptor (TSHR) signaling pathway (AID 1224843; calls by dose curve; further: nearly all actives have a fitted effect of over 45% in size)
Thyrotropin receptor (Homo sapiens), sequence (P16473 whole entry, looked up): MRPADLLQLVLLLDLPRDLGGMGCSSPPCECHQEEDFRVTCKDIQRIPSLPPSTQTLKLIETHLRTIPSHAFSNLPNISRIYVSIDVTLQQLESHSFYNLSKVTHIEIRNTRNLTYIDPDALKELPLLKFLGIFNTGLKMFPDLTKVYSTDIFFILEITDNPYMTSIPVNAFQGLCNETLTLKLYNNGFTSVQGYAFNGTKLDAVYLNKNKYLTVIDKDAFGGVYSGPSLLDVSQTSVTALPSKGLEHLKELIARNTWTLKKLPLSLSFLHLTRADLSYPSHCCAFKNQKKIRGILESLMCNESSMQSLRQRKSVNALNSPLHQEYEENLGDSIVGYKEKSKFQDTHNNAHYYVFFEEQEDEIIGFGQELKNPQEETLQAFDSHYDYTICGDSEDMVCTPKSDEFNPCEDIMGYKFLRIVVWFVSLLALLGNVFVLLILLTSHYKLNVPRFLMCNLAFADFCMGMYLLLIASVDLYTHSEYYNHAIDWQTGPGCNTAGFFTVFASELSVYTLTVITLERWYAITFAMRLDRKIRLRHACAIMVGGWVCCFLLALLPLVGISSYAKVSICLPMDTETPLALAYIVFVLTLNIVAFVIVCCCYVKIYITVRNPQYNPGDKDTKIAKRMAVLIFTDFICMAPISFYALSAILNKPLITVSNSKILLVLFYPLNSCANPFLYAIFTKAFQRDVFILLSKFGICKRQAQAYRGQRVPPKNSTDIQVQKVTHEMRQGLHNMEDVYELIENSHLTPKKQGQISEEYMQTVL
Outline: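 TSHR-HEK293 cells in agonist mode, 30 min room-temperature step, then cAMP measured by competitive HTRF (cAMP-d2 with anti-cAMP cryptate) after 1 h at room temperature. Tested at 15 concentrations in triplicate.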

[10] = qHTS assay to identify small molecule agonists of the hypoxia (HIF-1) signaling pathway - cell viability counter screen (AID 1224844; calls by dose curve; further: nearly all actives have a fitted effect of over 50% in size)
Outline: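 Cells (HRE-bla ME-180, 2,000 per well) sat 5 hrs at 37C, got compound for 17 hrs, were read for CCF4-AM FRET, and were finally lysed with CellTiter-Glo for a 30 min room-temperature luminescence read.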

[11] = qHTS assay to identify small molecule agonists of H2AX (AID 1224845; active means well fitted activation curve with a large enough effect in the signal ratio in the repeat runs, not every such curve was filed as active; the % refers to the signal ratio)
Outline: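 Wild-type CHO-K1 cells, plated overnight, exposed 3hr at 37C to 15 concentrations (0.76% DMSO final). Lysed, then HTRF anti-pH2AX (S139) cryptate and anti-H2AX-d2 antibodies, 24 hr room temperature; 665/620 nm emission read.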

[12] = qHTS assay to identify small molecule agonists of the hypoxia (HIF-1) signaling pathway (AID 1224846; active means well fitted activation curve with a large enough effect in the signal ratio in the repeat runs, not every such curve was filed as active; the % refers to the signal ratio)
Outline: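 A low-serum medium (0.5% dialyzed FBS) holding 2,000 HRE-bla ME-180 cells per well is preincubated for 5 hrs, dosed with compounds by pintool, and kept a further 17 hrs at 37C, 5% CO2 before CCF4-AM FRET detection of beta-lactamase.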

[13] = qHTS assay to identify small molecule antagonists of the estrogen related receptor (ERR) signaling pathway from Tox21 library (AID 1224848); further: nearly all actives have a fitted effect of over 50% in size; further: potency means the concentration at half of the fitted maximal effect
Outline: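 ERR reporter cell line (from NTP) seeded 2,000 cells/well, rested 6 h at 37 C/5% CO2, then pin-dosed with compounds in DMSO. After 18 h at 37 C, ONE-Glo added; luminescence read after 30 min at room temperature.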

[14] = qHTS assay to identify small molecule agonists of the estrogen related receptor (ERR) signaling pathway from Tox21 library (AID 1224849; calls by dose curve; further: nearly all actives have a fitted effect of over 15% in size); details: ERR reporter cell line, ONE-Glo luciferase, 18 h
Outline: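 Screening used an NTP-provided ERR luciferase cell line. Compounds in DMSO were added 6 h after seeding and left 18 h at 37 C before a 30 min ONE-Glo step and luminescence reading.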

[15] = qHTS RealTime-Glo MT Cell Viability Assay in HepG2 cells - 24 hour (AID 1224867); further: nearly all actives have a fitted effect of over 50% in size
Outline: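 Cell number in HepG2 cultures estimated from NanoLuc luminescence generated by metabolic reduction of a prosubstrate by living cells. The homogeneous, nonlytic format allowed repeated reads at 0, 8, 16, 24, 32 and 40 h of compound exposure.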

[16] = qHTS RealTime-Glo MT Cell Viability Assay in HEK293 cells - 32 hour (AID 1224868)
Outline: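 Homogeneous bioluminescent viability format in HEK293 cells (600 cells/well). Following 5 h at 37 C/5% CO2, 23 nL compound was pintooled; the signal was measured repeatedly during 40 h incubation.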

[17] = A CellTox Green Cytotoxicity Assay to monitor cytotoxicity in HEK293 cells - 0 hour (AID 1224869); further: nearly all actives have a fitted effect of over 50% in size
Outline: (§1)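 Fluorescence intensity, read at 0, 8, 16, 24, 32 and 40 h of compound treatment, reflected dye binding to DNA of dead HEK293 cells; compounds (23 nL, DMSO) were added 5 h after plating cells with reagent.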

[18] = qHTS RealTime-Glo MT Cell Viability Assay in HepG2 cells - 40 hour (AID 1224870); further: nearly all actives have a fitted effect of over 50% in size
Outline: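 HepG2 cells (600/well) mixed with RealTime-Glo MT reagent, settled 5 h at 37 C/5% CO2 before compound addition. Nonlytic NanoLuc luminescence from viable-cell prosubstrate reduction read repeatedly during 40 h treatment at 37 C.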

[19] = A CellTox Green Cytotoxicity Assay to monitor cytotoxicity in HEK293 cells - 40 hour (AID 1224871); further: nearly all actives have a fitted effect of over 45% in size
Outline: as §1

[20] = qHTS assay to identify small molecule agonists of H2AX - cell viability counter screen (AID 1224847; calls by dose curve; further: nearly all actives have a fitted effect of over 30% in size; further: potency means the concentration at half of the fitted maximal effect)
Outline: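 Cells plated first: CHO-K1, 1000 per well in 10% FBS medium, incubated overnight at 37C. Then 15-point compound titration added (final DMSO 0.76%) for 3 hr. Finally CellTiter-Glo added and luminescence read.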
On the % scale 0 is the no-effect control and ±100 the full control effect.

COc1cc(C)ccc1O
inactive: Potency [1] | Potency [2] | Potency [3] | Potency [4] | Potency [5] | Potency [6] | Potency [7] | Potency [8] | Potency [9] | Potency [10] | Potency [11] | Potency [12] | Potency [13] | activity change, positive = activation ([14]; at 92.4 µM (top of the series)) 5.96% | Potency [15] | Potency [16] | Potency [17] | Potency [18] | Potency [19]

Cc1cc(C(C)(C)C)cc(C)c1CC1=NCCN1
inactive: Potency [1] | Potency [2] | Potency [3] | Potency [4] | Potency [5] | Potency [6] | Potency [7] | Potency [8] | Potency [9] | Potency [10] | Potency [11] | Potency [20] | Potency [13] | activity change, positive = activation ([14]; at 42.5 µM (top of the series)) -3.5% | Potency [15] | Potency [16] | Potency [17] | Potency [18] | Potency [19]

Cc1cc(-n2nc3ccc(Cl)cc3n2)c(O)c(C(C)(C)C)c1
inactive: Potency [1] | Potency [2] | Potency [3] | Potency [4] | Potency [5] | Potency [6] | Potency [7] | Potency [8] | Potency [9] | Potency [10] | Potency [11] | Potency [20] | Potency [13] | activity change, positive = activation ([14]; at 42.5 µM (top of the series)) 2.34% | Potency [15] | Potency [18] | Potency [19]

COc1cc(/C=C/c2ccccc2)oc(=O)c1
active: Potency [1] 7.35 µM | Potency [5] 7.96 µM | Potency [8] 5.64 µM | activity change, positive = activation ([14]; at 92.4 µM (top of the series)) 36.4%
inactive: Potency [2] | Potency [3] | Potency [4] | Potency [6] | Potency [7] | Potency [9] | Potency [10] | Potency [11] | Potency [12] | Potency [20] | Potency [13] | Potency [15] | Potency [17] | Potency [18] | Potency [19]

CCN(CC)c1ccc2c(-c3ccc(S(=O)(=O)O)cc3S(=O)(=O)[O-])c3ccc(=[N+](CC)CC)cc-3oc2c1
inactive: Potency [5] | Potency [8] | Potency [10] | Potency [12] | activity change, positive = activation ([14]; at 92.4 µM (top of the series)) -38.9% | Potency [15] | Potency [17] | Potency [18]
active: Potency [1] 26 µM | Potency [2] 31.6 µM | Potency [3] 28.2 µM | Potency [4] 28.2 µM | Potency [6] 28.2 µM | Potency [7] 28.2 µM | Potency [20] 20.7 µM | Potency [13] 35.5 µM

CCOC(=O)NNc1ccc(N(CC)CC(C)O)nn1 (configuration not stated)
inactive: Potency [1] | Potency [2] | Potency [3] | Potency [4] | Potency [5] | Potency [6] | Potency [7] | Potency [8] | Potency [9] | Potency [10] | Potency [12] | Potency [13] | activity change, positive = activation ([14]; at 42.5 µM (top of the series)) 0.457% | Potency [15] | Potency [16] | Potency [17] | Potency [18]
